# Bioassay records deposited in PubChem by National Center for Advancing Translational Sciences (NCATS).
# The list is not random: actives were taken first. Their share in the collection is about 11%.
# HEK cytotox: Cytotoxic Profiling in HEK 293 Cell Line of Diverse Libraries Using Quantitative High-Throughput Screening | HEK 293 viability, ATP luminescence (CellTiter-Glo), 48-72 h | Potency, µM (top dose mostly 115 µM), actives largely listed as inhibitors | hit rate 6.6% among 94,000 | AID 1345083, 2018; note: nearly all actives have a fitted effect of over 60% in size
#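 Viability of HEK 293 cells, plated at 250 cells/well, was judged by cellular ATP after compound treatment for 48 or 72 hr. Luminescence was imaged 10 min after CellTiter-Glo addition at room temperature.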
# 3T3 cytotox: Cytotoxic Profiling in NIH 3T3 Cell Line of Diverse Libraries Using Quantitative High-Throughput Screening | NIH 3T3 viability, CellTiter-Glo ATP luminescence, 48-72 h | Potency, µM (doses to about 96.7 µM), hits mostly inhibitors | hit rate 4.3% among 94,000 | AID 1345082, 2018; note: nearly all actives have a fitted effect of over 55% in size
#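 First NIH 3T3 cells are plated at 400 cells/well; next compound is pinned in; then plates incubate 48 or 72 hr at 37 °C; finally CellTiter-Glo is added and luminescence read after 10 min.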
# hNpr1 antagonist: Natriuretic polypeptide receptor (hNpr1) antagonism - Primary qHTS; Atrial natriuretic peptide receptor 1 (Homo sapiens), P16066; HEK293 hNpr1 GloSensor cGMP, ANP-stimulated luminescence; Potency, µM (highest dose often 46.3 µM), hits mostly inhibitors; hit rate 1.6% among 76,000; calls by dose curve; note: nearly all actives have a fitted effect of over 60% in size
# Target sequence (P16066 whole entry, looked up): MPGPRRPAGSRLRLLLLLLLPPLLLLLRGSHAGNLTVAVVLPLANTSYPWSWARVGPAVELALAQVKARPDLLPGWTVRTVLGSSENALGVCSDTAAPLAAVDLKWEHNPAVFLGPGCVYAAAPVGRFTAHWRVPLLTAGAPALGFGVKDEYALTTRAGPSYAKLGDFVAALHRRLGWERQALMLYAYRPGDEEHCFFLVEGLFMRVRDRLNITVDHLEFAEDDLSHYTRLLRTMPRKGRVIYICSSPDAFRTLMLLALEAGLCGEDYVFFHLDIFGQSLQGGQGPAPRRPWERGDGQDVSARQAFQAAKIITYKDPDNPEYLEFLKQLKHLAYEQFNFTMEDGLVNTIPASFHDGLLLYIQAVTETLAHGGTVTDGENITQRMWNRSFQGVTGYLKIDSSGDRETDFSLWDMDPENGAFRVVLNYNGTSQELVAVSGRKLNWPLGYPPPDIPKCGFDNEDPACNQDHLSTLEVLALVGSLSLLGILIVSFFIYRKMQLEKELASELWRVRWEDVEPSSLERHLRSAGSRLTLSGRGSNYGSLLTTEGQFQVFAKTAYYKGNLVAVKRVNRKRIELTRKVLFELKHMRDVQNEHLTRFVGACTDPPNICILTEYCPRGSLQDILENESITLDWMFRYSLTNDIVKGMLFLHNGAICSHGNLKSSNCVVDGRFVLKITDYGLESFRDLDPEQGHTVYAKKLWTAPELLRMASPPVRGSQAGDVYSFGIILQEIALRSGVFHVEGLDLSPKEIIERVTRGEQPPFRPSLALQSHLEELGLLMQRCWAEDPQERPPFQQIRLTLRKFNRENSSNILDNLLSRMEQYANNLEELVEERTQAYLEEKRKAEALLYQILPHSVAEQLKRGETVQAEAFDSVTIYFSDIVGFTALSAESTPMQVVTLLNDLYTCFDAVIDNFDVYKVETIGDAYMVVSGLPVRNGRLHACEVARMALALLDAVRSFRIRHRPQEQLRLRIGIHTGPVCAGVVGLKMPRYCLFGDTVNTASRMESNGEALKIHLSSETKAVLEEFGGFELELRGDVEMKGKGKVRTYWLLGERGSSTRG
#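 HEK293 cells stably expressing human Npr1 and cGMP GloSensor pGS-40F, loaded 2 h with 2% GloSensor reagent, given compound 30 min at room temperature. Luminescence read before and 20 min after 0.1 nM hNppA.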
# FLuc inh-1: Firefly luciferase inhibition profiling of diverse chemical library using quantitative high-throughput screening | hit rate 2.5% among 76,000 | Luciferin 4-monooxygenase (Photinus pyralis), P08659 | purified P. pyralis luciferase, luminescence, biochemical | AID 1347043, 2019 | Potency, µM (series often up to 115 µM), actives largely listed as inhibitors; note: nearly all actives have a fitted effect of over 65% in size
#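 Cell-free enzyme assay, 10nM P. pyralis luciferase, luciferin and ATP each at 10uM. Inhibition profiled over a 6-point titration, read as luminescence.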
# FLuc SDR no ATP: Firefly luciferase (FLuc-C-HiBiT) SDR gain of signal screen - without ATP; shares compounds with FLuc inh-1; Purified FLuc-C-HiBiT, Nano-Glo HiBiT luminescence, no ATP; Potency, µM (series often up to 32.7 µM), actives largely listed as activators; hit rate 7.8% among 1,300; note: nearly all actives have a fitted effect of over 55% in size
# FLuc SDR ATP: Firefly luciferase (FLuc-C-HiBiT) SDR gain of signal screen - plus ATP; shares compounds with FLuc inh-1; purified FLuc-C-HiBiT + ATP, HiBiT complementation luminescence; Potency, µM (top dose mostly 32.7 µM), most hits filed as activators; hit rate 8.7% among 1,300;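 note: signal reports ligand binding via conformational change of the enzyme rather than luciferase catalysis; nearly all actives have a fitted effect of over 55% in size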
# FLuc inh-2: Firefly luciferase (FLuc-C-HiBiT) enzymatic inhibition screen - Functional assay. shares compounds with FLuc inh-1. purified FLuc-C-HiBiT enzyme, luciferin luminescence. Potency, µM (highest dose often 32.7 µM), actives largely listed as inhibitors. hit rate 42% among 1,300. AID 1963320, 2024; note: nearly all actives have a fitted effect of over 70% in size
# Hits are given with their value; – = inactive; ? = inconclusive; · = not tested or not shown. Unless noted, calls come from the whole dose curve; as a rule, active = well fitted curve in the direction sought with a large enough effect; inconclusive = small, poorly fitted or top-dose-only effect, or another doubt; inactive = no such curve, though single readings can be large; an effect the other way counts as inactive or inconclusive.
SMILES,HEK cytotox,3T3 cytotox,hNpr1 antagonist,FLuc inh-1,FLuc SDR no ATP,FLuc SDR ATP,FLuc inh-2
COc1ccc(NC(=O)C(C)(C)Oc2nn(CC3CC3)c3ccc(CN4CCCC4)cc23)cc1,?,?,–,–,·,·,·
Cc1ccc(NC(=O)c2ncn(-c3ccccc3)n2)cc1Cl,·,·,·,·,–,–,?
CCOc1ccccc1CN1CCC[C@H]1C(=O)N1CCCCCCNC(=O)CC1,–,–,–,–,·,·,·
Cc1ccc(-c2cc3c(=O)n(CCNC(=O)c4ccc5c(c4)OCO5)ccn3n2)c(C)c1,–,–,–,?,·,·,·
CCN1CCN(CCNC(=O)c2cccc3c2CCN3C(=O)Nc2ccc(C)cc2)CC1,?,?,?,2µM,?,1.57µM,1.11µM
Cc1ccc(CN2C(=O)OC(c3cccc(NC(=O)c4ccc(C)cc4)c3)C2C(=O)NCC(C)C)cc1 (stereo unspecified),?,–,?,7.1µM,–,11µM,?
CN1c2cc(C(=O)Nc3cccc(C(F)(F)F)c3)ccc2C(=O)N2CCCCC21 (stereo unspecified),?,?,–,–,·,·,·
O=C(CC(c1ccccc1)c1ccc2c(c1)OCO2)N1CCSCC1 (stereo unspecified),?,–,?,–,·,·,·
O=C(Nc1ccccc1)Nc1ccc([C@@H](O)[C@H]2COCC(=O)N2Cc2ccc(F)cc2)cc1,79.4µM,?,–,?,·,·,·
O=C(NCc1ccc(F)cc1)Nc1cccc(-c2ccc(N3CCOCC3)nn2)c1,?,–,?,1.26µM,?,?,1.76µM
CN(Cc1ccc(-n2cccn2)cc1)CC1CCN(CCc2ccc(F)cc2)CC1,?,?,–,–,·,·,·
Cc1ccc(-c2cc3c(=O)n(CCNC(=O)c4ccc(C)s4)ccn3n2)c(C)c1,?,?,–,4.5µM,–,?,7µM
Cc1ccc(C2Cn3nnc(C(=O)N4CCC(C(=O)Nc5ccccc5)CC4)c3CO2)cc1 (stereo unspecified),–,–,–,12.6µM,–,?,?
O=C(NC1CCCN(c2cc(-c3ccc(F)cc3)[nH]n2)C1)c1cccnc1 (stereo unspecified),?,–,–,?,·,·,·
COc1ccc2cc(-c3nc4ccc(C(=O)O)cc4[nH]3)c(=O)oc2c1,·,·,·,·,0.785µM,0.0197µM,0.0157µM
CC(C)(C)C(=O)N1CCC2(CC1)CC(c1cccc(C(F)(F)F)c1)=NO2,?,–,·,·,·,·,·
Cc1noc(-c2cccn3c(CNC(=O)c4ccc(C(C)(C)C)cc4)nnc23)n1,?,–,–,7.94µM,?,?,9.89µM
COc1ccc(C2Cn3nnc(-c4noc(-c5ccc[nH]5)n4)c3CO2)cc1 (stereo unspecified),?,?,–,–,·,·,·
Cc1ccc(-c2cc3c(=O)n(CCNC(=O)c4ccccc4F)ccn3n2)c(C)c1,?,–,–,6.3µM,?,?,7µM
Cc1ccccc1N(C)C1CN(Cc2cncs2)C1,?,?,–,–,·,·,·
C[C@@H]1C(=O)O[C@H]2[C@H]1CC[C@@]1(C)Cc3sc(NS(=O)(=O)c4ccc5c(c4)CN(C(=O)C(F)(F)F)CC5)nc3[C@@H](C)[C@H]21,–,–,–,–,·,·,·
CCOC(=O)[C@H]1CN(C(=O)Cc2ccc(OC)cc2)[C@]2(C)C(=O)N(CC(=O)N(C)C)c3ccccc3[C@H]12,–,?,·,·,·,·,·
Cc1ccc(NC(=O)Nc2ccc(C)n(CC(=O)NC(C)(C)C)c2=O)cc1,?,–,–,4µM,?,?,3.9µM
COc1cc(OC)cc(C(=O)Nc2ccc(-c3nc4ccccc4s3)cc2C)c1,·,·,·,·,–,–,–
Cc1cnc(C(=O)N2CCCC(c3nnc4n3CCN(C3CCCC3)C4)C2)cn1 (stereo unspecified),–,–,·,·,·,·,·
SMILES,HEK cytotox,3T3 cytotox,hNpr1 antagonist,FLuc inh-1,FLuc SDR no ATP,FLuc SDR ATP,FLuc inh-2
COc1ccc(NC(=O)c2c(OC)cc(=O)n3c2CCCC3)cc1,–,?,–,–,·,·,·
COc1ccc(C(=O)Oc2ccc(C(c3c(C)[nH][nH]c3=O)c3c(C)[nH][nH]c3=O)cc2)cc1,·,·,·,·,–,–,?
Cc1csc(NC(=O)c2nc(C(O)c3cccc(O)c3)oc2C)n1 (stereo unspecified),?,?,?,–,·,·,·
CC1CCN(c2ncnc3c2cnn3-c2ccc(F)cc2)CC1,·,·,·,·,–,–,11µM
CS(=O)(=O)Nc1ccc(-c2nc3ccccc3s2)cc1,·,·,·,·,?,?,2.2µM
CCOC(=O)C1(C)C=C(Nc2cccc(C(=O)O)c2)C(=O)N1c1ccccc1 (stereo unspecified),·,·,·,·,–,?,?
O=C(c1ccccc1C(F)(F)F)N1CCOc2c(cc(-c3nc4ccccc4s3)cc2OC2CCOC2)C1 (stereo unspecified),·,·,·,·,–,–,–
O=C(NCc1ccc(F)cc1)N1CCC(Oc2ncccc2C(=O)N2CCCCC2)C1 (stereo unspecified),–,–,–,–,·,·,·
O=C(Cc1c[nH]c2ncc(-c3ccccc3)cc12)NC1CC1,?,89µM,?,–,·,·,·
O=C(O)c1ccnc(-c2ccnc(NCCN3CCCCC3=O)n2)c1,–,–,–,1.41µM,–,11.1µM,?
Cc1cc(CNC(=O)C2(C(N)=O)CC2)c2[nH]c(-c3ccccc3)c(C)c2c1,22µM,?,?,13µM,–,?,11µM
COc1cccc(CN2CCC3(Cc4ccccc4CNC3=O)C2)c1 (stereo unspecified),?,–,·,·,·,·,·
Fc1ccc(-n2ncc3c(N4CCCCCC4)ncnc32)cc1,·,·,·,·,?,?,1.2µM
CNC(=O)c1cc(C2CC2)nc2c1c(C1CCCN1C(=O)C(C)(C)C)nn2C (stereo unspecified),–,–,·,·,·,·,·
CN(C)c1cccc(-c2ncc3c(n2)OCCN(c2ccccc2)C3=O)c1,?,?,–,1.6µM,?,?,13µM
Oc1cc(-c2nc3ccccc3s2)cc2c1OCCN(Cc1cn[nH]c1-c1ccc(Cl)cc1)C2,·,·,·,·,–,–,–
O=C(c1ccccc1F)N1CCC(C(=O)N2CCC(N3Cc4ccccc4C3=O)CC2)CC1,?,–,·,·,·,·,·
CN(C)C(=O)[C@@H]1CCCN1c1nccc(Nc2ccccc2Cl)n1,?,–,·,·,·,·,·
COc1cccc(CNC(=O)c2ccc3nnc(-c4cc[nH]c4)n3c2)c1,–,–,·,·,·,·,·
O=S(=O)(c1cccc(C(F)(F)F)c1)n1c(/C=C/c2ccccc2)nc2ccccc21,·,·,·,·,1.57µM,?,0.556µM
